Compound activity deposited in PubChem by National Center for Advancing Translational Sciences (NCATS).
JMJD2A Tudor inh: qHTS Assay for Inhibitors of JMJD2A-Tudor Domain | actives 4.4% (n = 390,000) | AlphaScreen JMJD2A-Tudor / H3K4me3 peptide binding | AID 504339, 2011 | Potency, µM (series often up to 114 µM), inactives show top-dose activity change, negative = inhibition, hits mostly inhibitors | Lysine-specific demethylase 4A (Homo sapiens), O75164; also: potency is read from the fitted curve at half-maximal effect; % is scaled to controls: 0 for no effect and ±100 for the full control effect; nearly all actives have a fitted effect of over 50% in size
Six1-Eya2 inh: qHTS Assay for Inhibitors of the Six1/Eya2 Interaction. Homeobox protein SIX1 (Homo sapiens) + Protein phosphatase EYA2 (Homo sapiens), …. AlphaScreen GST-Six1/His-Eya2 binding, biochemical; stronger effect = lower value. activity change, % (concentration not given with the values). actives 0.56% (n = 360,000). AID 651725, 2012; in the data active = activity change below about -65%; inconclusive = mostly about -30% to -63%; also: % is scaled to controls: 0 for no effect and ±100 for the full control effect
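Six1/Eya2 binding was read as AlphaScreen signal after compounds were pinned into GST-Six1 plus His-tagged Eya2 (5X stock 250/500 nM) in pH 8.0 Tris/NaCl/TCEP buffer, beads added, then incubated 1 h, 37 C, dark.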
G9a block: qHTS Assay for Inhibitors of Histone Lysine Methyltransferase G9a; G9a H3K9 monomethylation, AlphaScreen, 2 h; actives 8.8% (n = 350,000); Histone-lysine N-methyltransferase EHMT2 (Homo sapiens), Q96KQ7; Potency, µM (series often up to 102 µM), for inactives: at the highest dose activity, negative = inhibition, most hits filed as inhibitors; also: potency is read from the fitted curve at half-maximal effect; % is scaled to controls: 0 for no effect and ±100 for the full control effect; nearly all actives have a fitted effect of over 75% in size
Target sequence (Q96KQ7 913-1193 limits assumed): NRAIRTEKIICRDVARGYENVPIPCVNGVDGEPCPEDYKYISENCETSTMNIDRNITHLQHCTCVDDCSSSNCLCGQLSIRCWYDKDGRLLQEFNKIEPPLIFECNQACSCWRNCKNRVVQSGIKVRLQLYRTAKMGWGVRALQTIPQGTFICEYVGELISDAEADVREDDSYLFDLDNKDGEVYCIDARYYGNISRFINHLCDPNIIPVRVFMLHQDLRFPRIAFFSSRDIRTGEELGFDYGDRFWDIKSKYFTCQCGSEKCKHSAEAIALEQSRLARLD
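Step 1: enzyme (final 20 nM) with compound, 15 min RT. Step 2: substrate peptide 500 nM and SAM 20 uM, 2 h RT. Step 3: anti-H3K9me1 antibody and AlphaScreen beads, 10 min, then plate read.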
HP1b binding inh: HTS for Inhibitors of HP1-beta Chromodomain Interactions with Methylated Histone Tails; AlphaScreen HP1-beta / biotin-H3K9me3 peptide binding; Potency, µM (series often up to 114 µM), for inactives: at the top dose activity change, negative = inhibition, actives largely listed as inhibitors; actives 0.56% (n = 390,000); also: potency is read from the fitted curve at half-maximal effect; nearly all actives have a fitted effect of over 70% in size
Target sequence (P83916 whole entry, looked up): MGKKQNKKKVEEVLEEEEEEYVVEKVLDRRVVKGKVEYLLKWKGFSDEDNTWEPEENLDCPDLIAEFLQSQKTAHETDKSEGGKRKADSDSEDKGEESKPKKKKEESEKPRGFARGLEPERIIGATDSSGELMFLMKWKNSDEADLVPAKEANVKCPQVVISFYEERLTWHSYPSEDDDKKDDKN
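Compound inhibition of the preformed complex between 50 nM HP1-beta and 50 nM biotinylated H3K9me3 peptide was read by AlphaScreen. Buffer was PBS pH 7.4 with 0.01% Tween-20. Incubations ran 30 min at room temperature, with 10 ug/mL donor/acceptor beads.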
CtBP-E1A blk: qHTS Assay for Inhibitors of the CtBP/E1A Interaction | CtBP / adenovirus E1A interaction (AlphaScreen) | AlphaScreen GST-E1A/His-CtBP binding, 1536-well; stronger effect = lower value | activity change, % (concentration not given with the values) | actives 0.49% (n = 340,000) | AID 651724, 2012; in the data active = activity change below about -65%; inconclusive = mostly about -30% to -63%; also: % is scaled to controls: 0 for no effect and ±100 for the full control effect
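AlphaScreen with 125 nM GST-E1A and 125 nM His-CtBP (5X stocks) in Tris pH 8.0, 300 mM NaCl, BSA, Tween 20, TCEP. Compounds preincubated 2 h at 37 deg C, then glutathione donor/nickel acceptor beads added for 1 h at 37 deg C in dark.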
BAZ2B inh: qHTS Assay for Inhibitors of BAZ2B; Bromodomain adjacent to zinc finger domain protein 2B (Homo sapiens), Q9UIF8; AlphaScreen BAZ2B-H3K14Ac peptide displacement; Potency, µM (top dose mostly 114 µM), for the others: at the highest dose activity change, negative = inhibition, usual class: inhibitors; actives 4.4% (n = 360,000); AID 504333, 2011; also: potency is read from the fitted curve at half-maximal effect; % is scaled to controls: 0 for no effect and ±100 for the full control effect; nearly all actives have a fitted effect of over 60% in size
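In this displacement format the biotinylated H3(5-23) peptide acetylated at Lys14 serves as ligand at 50 nM, with BAZ2B at 50 nM in PBS pH 7.4 containing 0.01% Tween-20. Donor and acceptor beads are 10 ug/mL final.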
* = called active by the depositor; u = inconclusive; x = no result given; [ ] = remark or other dose. Hits are enriched below; roughly 10% of the tested compounds scored in any of these assays. Unless noted, calls follow the shape of the dose curve; as a rule, active = well fitted inhibition curve with a large enough effect; inconclusive = small, poorly fitted or top-dose-only effect; inactive = no such curve, though single readings can be large or run the other way.

SMILES	JMJD2A Tudor inh	Six1-Eya2 inh	G9a block	HP1b binding inh	CtBP-E1A blk	BAZ2B inh
O=C1NC(=S)CN1c1ccccc1	12.6µM*	-0.3	11.2µM*	u	x	-21.2%
Cc1cc2cc(CN(Cc3ccco3)C(=O)NCc3ccccc3)c(=O)[nH]c2cc1C	-21.2%	-0.2	50.1µM*	1.7%	-2.8	u
O=C(CN1c2cccc3cccc(c23)S1(=O)=O)Nc1ccc(F)c(F)c1F	-6.2%	-5.5	x	23.2%	7.7	x
COc1ccc2c(c1)c(=O)oc1c(C)c(OCc3cc(C(=O)O)oc3C)ccc12	28.2µM*	u	u	u	-18.9	u
O=C(CC1C(=O)NCCN1Cc1ccccc1C(F)(F)F)NCCn1cccn1 (centres undefined)	-14.4%	3.9	35.5µM*	28.1%	1.5	-30.3%
Cc1ccc(NC(=O)C(OC(=O)c2ccc(F)cc2)c2ccccc2)cc1Cl (centres undefined)	-11.6%	14.4	21.3%[59 µM]	31.8%	0.0	3.5%
O=C(COC(=O)c1cccnc1Cl)NCc1cccs1	2.1%	-10.8	11.6%	13.9%	-5.2	6.0%
CCn1c(COc2ccc(C)cc2)nnc1SCC(=O)Nc1ccc2c(c1)OCCO2	-1.0%	-3.2	-24.2%	42.3%	2.0	-25.0%
Cc1cccc(-c2noc(CNC(=O)c3ccccc3Br)n2)c1	-12.2%	x	1.2%[59 µM]	34.4%	x	-1.6%
Cc1ccc(S(=O)(=O)NC(=O)c2cc(C)n(-c3cc(S(=O)(=O)N4CCOCC4)ccc3N3CCCC3)c2C)cc1	-23.9%	-5.2	u	-13.4%	-3.8	-8.5%
COCCN(CC(=O)Nc1ccccc1C(F)(F)F)C(=O)/C=C/c1cc(Cl)c2c(c1)OCO2	-22.3%	0.2	5.5%[12.7 µM]	28.0%	x	-2.6%
Cc1cc(C)n2nc(C(=O)OCC(=O)N(C)C3CCS(=O)(=O)C3)nc2n1 (centres undefined)	-7.1%	6.8	-2.2%[12.7 µM]	24.2%	0.9	13.1%
COc1ccc(N2CCN(S(=O)(=O)c3cc(C)ccc3OC)CC2)cc1	u	-22.7	u	u	-20.9	44.7µM*
CC(C)C(=O)N(c1cc2sc(=O)oc2c2ccccc12)S(=O)(=O)c1cccs1	u	u	1.78µM*	-2.2%	-15.9	50.1µM*
COc1ccc(-c2nsc(SCC(=O)NCC3CCCO3)n2)cc1 (centres undefined)	-14.8%	3.0	7.94µM*	21.5%	-1.3	-24.0%
CCN(CC)S(=O)(=O)c1ccc(N2CCOCC2)c(NS(=O)(=O)c2cc(C(C)(C)C)ccc2C)c1	u	-12.9	10µM*	u	-9.1	1.0%
COc1cc(C=NNc2ccc(S(=O)(=O)Nc3ccccc3C(=O)O)cc2[N+](=O)[O-])ccc1O	25.1µM*	u	x	u	x	x
Cc1ccccc1C(=O)N(Cc1ccc(N(C)C)cc1)Cc1ccco1	44.7µM*	x	12.6µM*	u	x	35.5µM*
O=C(O)CCCN=CC1=C(O)CNC1=O	22.4µM*	5.5	u	-16.1%	0.0	-17.5%
O=C(CN1CCCC1)Nc1ccc(S(=O)(=O)N2CCCCC2)cc1	-3.0%	1.4	-8.3%[59 µM]	28.3%	2.9	2.8%
Cc1cc(C)c(OCCNCc2ccccc2)c(C)c1	1.12µM*	5.1	7.08µM*	-24.4%	1.7	50.1µM*
CN(C)c1ccc(CNC(=O)CCNS(=O)(=O)c2cc(Br)cnc2N)cc1	31.6µM*	-2.8	35.5µM*	0.0%	-7.6	-31.9%
Cc1cccc(NC(=O)c2ccc(-c3ccccc3[N+](=O)[O-])o2)c1	u	u	-4.4%[0.501 µM]	-5.7%	-17.6	u
Cc1cc(SCC(=O)c2ccccc2)nc(=O)[nH]1	-30.8%	-3.7	22.4µM*	-7.3%	-14.7	-22.4%
Cc1ccc(/C=C/C(=O)NCc2cccs2)cc1	u	4.4	6.2%	21.1%	2.9	32.0%
SMILES	JMJD2A Tudor inh	Six1-Eya2 inh	G9a block	HP1b binding inh	CtBP-E1A blk	BAZ2B inh
CC1CCC(C(=O)c2c(O)c3ccccc3oc2=O)CC1 (centres undefined)	-19.2%	-12.5	50.1µM*	14.6%	-6.7	9.3%
Cc1ccccc1NC(=O)c1nc[nH]c1C(=O)NCc1ccccc1	8.2%	-11.4	-8.5%[12.7 µM]	52.7%	-6.8	8.2%
Cc1ccc(-c2cc(C(=O)Nc3ccc(S(=O)(=O)Nc4onc(C)c4C)cc3)c3ccccc3n2)cc1	u	2.6	44.7µM*	u	-15.1	50.1µM*
Cc1c(C(=O)OCC(=O)N2CCC(C)CC2)oc2ccccc12	-0.7%	3.4	1.1%[12.7 µM]	32.9%	2.6	6.9%
CCOC(=O)c1sc2nc3c(SCCC#N)cc(C(=O)c4cc(F)ccc4O)cn3c(=O)c2c1C	-26.0%	0.3	u	13.3%	-6.2	-23.3%
CC(C)c1nnc(NC(=O)C2CCN(C(=O)c3ccco3)CC2)s1	-2.8%	27.3	31.6µM*	-4.5%	5.7	2.5%
CC(OC(=O)c1ccc(Cl)c(S(=O)(=O)N2CCOCC2)c1)C(=O)NC1CCCCC1C (centres undefined)	2.8%	13.1	15.4%[0.501 µM]	30.8%	-1.8	-19.3%
Cc1ccccc1NC(=O)/C(C#N)=C\c1cn(CC(=O)O)c2ccccc12	-10.5%	12.0	0.1%	31.4%	-25.6	-25.8%
CC(=O)Nc1ccc(S(=O)(=O)NCCC(=O)Nc2ncccc2C)cc1	-2.1%	1.2	10.3%[0.501 µM]	22.3%	1.9	9.8%
Cc1cccc(OCc2nc(-c3ccccn3)n[nH]2)c1	12.6µM*	-94.0*	22.6%[59 µM]	45.9%	-89.2*	8.91µM*
CCOc1cc(C2C(C(=O)c3ccco3)=C(O)C(=O)N2CCc2ccccc2)ccc1O (centres undefined)	u	-0.4	u	40.6%	5.6	u
Cc1ccc(CCNC(=O)c2sc3nc4n(c(=O)c3c2C)CCCC4)cc1	-19.7%	x	-38.7%[59 µM]	12.1%	x	u
O=C1/C(=C/c2ccc([N+](=O)[O-])cc2)CCc2ccccc21	x	x	u	x	x	31.6µM*
COc1ccc(N2CC(C(=O)OCC(=O)c3ccc(C)cc3)CC2=O)cc1 (centres undefined)	-3.9%	5.2	x	28.3%	x	-10.7%
CCc1cc(CNC(=O)CC2C(=O)NCCN2Cc2cccc(OC)c2)on1 (centres undefined)	-2.0%	2.9	56.2µM*	33.1%	-20.3	-14.5%
CC(=O)c1c(C)nc(-c2ccc(OCC(=O)Nc3ccc(F)cc3)cc2)n1O	-13.0%	2.2	17.8µM*	22.9%	-6.5	-26.0%
COc1ccc(OC)c(CNCCNC(=O)c2ccco2)c1	x	x	u	x	x	56.2µM*
Cc1cc(C)c(S(=O)(=O)NCC(c2ccc(N(C)C)cc2)N2CCc3ccccc32)c(C)c1 (centres undefined)	12.6µM*	x	11.2µM*	u	x	3.16µM*
CCN(CC)CC(=O)Nc1ccc(C)cc1C(=O)c1ccccc1	-13.8%	4.4	-0.6%[59 µM]	9.2%	0.4	1.3%
